Assay outcomes deposited in PubChem by National Center for Advancing Translational Sciences (NCATS).
TRHR enhancer = allosterically enhances the human TRH receptor. P34981. TRHR cells, fluo-8 calcium fluorescence, EC20 TRH enhancement. enhancement, % at 2 µM. hit rate 0.66% among 360,000; in the data active = enhancement above about 30%; note: 0% is about no effect
Target sequence (P34981 whole entry, looked up): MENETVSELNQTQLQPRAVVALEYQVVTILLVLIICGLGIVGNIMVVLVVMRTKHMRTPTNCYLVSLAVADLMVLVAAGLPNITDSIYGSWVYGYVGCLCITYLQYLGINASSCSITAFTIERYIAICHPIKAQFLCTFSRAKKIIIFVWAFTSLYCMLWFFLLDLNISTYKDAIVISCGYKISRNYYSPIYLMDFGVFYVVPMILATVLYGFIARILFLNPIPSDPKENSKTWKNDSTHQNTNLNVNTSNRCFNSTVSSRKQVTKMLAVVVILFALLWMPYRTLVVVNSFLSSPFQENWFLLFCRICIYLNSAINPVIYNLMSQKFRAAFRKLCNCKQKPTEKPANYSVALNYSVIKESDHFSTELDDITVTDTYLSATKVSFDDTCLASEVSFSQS
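Enhancer read-out: after compound pinning and an initial kinetic agonist-mode read, an EC20 of TRH (10 nM final) was injected and fluo-8 calcium signal (Ex 480/Em 530) followed at 1 s/cycle for 100 cycles in TRHR-expressing cells.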
TRHR agonist = TRH receptor (human) agonism; P34981; TRHR cells, calcium flux fluo-8, FDSS agonist mode; activation, % at 2 µM; hit rate 0.18% among 360,000; note: 0% is about no effect
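Read-out: compound-evoked intracellular calcium rise in TRHR cells, fluo-8 dye, kinetic FDSS fluorescence at 1 s/cycle following a 10-cycle baseline. Cells cultured overnight before dye loading (30 min–1.5 h, RT).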
D1 PAM = potentiators of human D1 dopamine receptor | HEK293 TREx D1 cells, calcium flux, dopamine EC20 potentiation | potentiation, % at 10 µM | hit rate 0.036% among 360,000 | AID 504651; in the data active = potentiation above about 30%; note: 0% is about no effect
D1 ag = activates the human D1 dopamine receptor; HEK293 T-REx D1 cells, calcium flux, agonist mode; activation, % at 2 µM; hit rate 1% among 360,000; AID 504660; note: 0% is about no effect
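Agonism was scored from calcium flux recorded over 180 s (1 read/s) after pintool compound addition, following a 10-cycle baseline. Cells were inducible force-coupled HEK293 TREx D1, plated overnight at 30 C and loaded with no-wash calcium dye.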
D1 antagonist = antagonists of human D1 dopamine receptor; HEK293 TREx D1 cells, calcium flux, dopamine EC80; hits give low values; activity change, negative = inhibition, % at 10 µM; hit rate 3.2% among 360,000; in the data active = activity change below about -30%; note: % is set by controls: 0 for no effect and ±100 for the full control effect
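After overnight tetracycline induction at 30 C, force-coupled D1 HEK293 cells took up a no-wash calcium dye at room temperature. Compounds were added and monitored 180 s, and the response to EC80 dopamine was then recorded.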
Active calls of the source: *; / = not tested or not shown. A selection: hits, their analogues and other compounds. The true share with any hit is near 4.6%. Cut-off read from the data, not from the text of the source, unless noted: active = activation above about 30%; inactive = the rest.

SMILES	TRHR enhancer	TRHR agonist	D1 PAM	D1 ag	D1 antagonist
COc1ccc(C(CNC(=O)c2nn(-c3ccccc3)c(=O)c3ccccc23)N2CCOCC2)cc1 (centres undefined)	32*	0	-8	5	-4
CCNC(=O)c1c(NC(=O)Cc2coc3cc(C)ccc23)sc2c1CCCC2	0	0	-1	5	-2
COc1ccc2c(CNCc3ccco3)c(C(=O)O)n(Cc3cccc(F)c3)c2c1	2	0	-2	0	-22
COc1cccc(CNS(=O)(=O)c2cc3c4c(c2)CCC(=O)N4CCC3)c1	11	-1	0	11	-8
CC(CCc1ccc(O)cc1)N(C)CCc1ccccc1 (centres undefined)	-5	0	-8	5	-52*
COCCN(C(=S)Nc1ccccc1C)C(C)c1ccco1 (centres undefined)	-1	0	-5	3	-71*
Brc1ccccc1OCCCN1CCCC1	0	1	-11	3	-45*
CCCCCCC1CCC(C(=O)Nn2c(C)nc3ccccc3c2=O)CC1 (centres undefined)	-2	2	-2	2	8
CSc1ccc(NC(=O)NCCCN2CCN(c3ccccc3F)CC2)cc1	-1	1	-4	37*	-73*
COc1ccc(CC(=O)NC(=S)Nc2ccc(S(N)(=O)=O)cc2)cc1	0	2	-9	34*	10
COc1ccc(OC)c(-c2cc(C(=O)Nc3cccc(Cl)c3C)no2)c1	-14	1	1	9	-40*
Cc1ccccc1CC1(CO)CCCN(Cc2c(C)nn(C)c2Cl)C1 (centres undefined)	-2	0	-5	17	-33*
Cc1ccccc1NC(=O)c1sc2nc(-c3ccncc3)ccc2c1N	-3	10	-4	48*	-17
C/C(=N\N=C(N)N)c1cc(Cl)ccc1Cl	4	0	-13	11	-45*
Cc1ccc(-c2cc(C(F)(F)F)n3nc(C(=O)NCC45CC6CC(CC(C6)C4)C5)cc3n2)cc1	24	0	0	5	1
S=C(NCC1CCCO1)N1CCN(c2cccc(Cl)c2)CC1 (centres undefined)	1	0	5	5	-9
CN(C)C(CNC(=O)Cc1cccc(C(F)(F)F)c1)c1ccco1 (centres undefined)	6	1	-2	5	-48*
CC(=O)N1CCSc2ccc(S(=O)(=O)NCc3ccccc3)cc21	1	0	-7	13	4
COc1ccccc1NC(=O)c1ccc(S(=O)(=O)N2CCC(C)CC2)cc1	-11	-1	-4	2	-32*
Cc1nc(-c2ccc(Cl)cc2)sc1CCNC(=O)c1ccc(C(F)(F)F)cc1	6	0	1	4	3
O=C(Oc1cc(=O)oc2ccccc12)c1ccccc1	2	0	2	0	-16
CCn1ncc(/C=N/NC(=O)c2ccc3c(c2)OCO3)c1C	3	1	-4	1	-74*
Cc1cc([N+](=O)[O-])nn1Cc1ccc(C(=O)N/N=C/c2ccc(F)cc2)cc1	-4	0	-4	0	-4
COc1ccccc1NC(=O)C1CCN(S(=O)(=O)c2cn(C)cn2)CC1	-1	-2	1	-1	-3
CCCCS(=O)(=O)N1CCC(C(=O)NCC2CCCO2)CC1 (centres undefined)	-8	3	-5	1	-13
SMILES	TRHR enhancer	TRHR agonist	D1 PAM	D1 ag	D1 antagonist
Cc1ccc(CNC(=O)Cn2ncc3c([nH]c4ccc(C)cc43)c2=O)cc1	10	1	2	2	5
CC(C)c1ccc(S(=O)(=O)N2CCN(C(=O)c3ccncc3)CC2)cc1	1	0	/	10	-31*
Cc1cc2c(=O)[nH]c(Cc3ccccc3)nc2s1	-1	0	-6	0	-41*
Cc1ccc(NC(=O)c2cc(S(=O)(=O)N3CCC4(CC3)OCCO4)ccc2F)cc1Cl	-2	1	0	-2	-23
CS(=O)(=O)N1CCCC(C(=O)Nc2ccccc2)C1 (centres undefined)	32*	0	-2	3	-5
CSc1ccc(CCNC(=O)c2cc3cc(S(=O)(=O)N4CCCCC4)ccc3n2C)cc1	4	1	-4	4	7
COc1ccc(C2SCCN2C(=S)Nc2cccc(C(F)(F)F)c2)cc1 (centres undefined)	14	0	-9	56*	-36*
NS(=O)(=O)c1ccc(CCNC(=O)c2ccc3ccccc3n2)cc1	-5	0	-10	2	-31*
CCc1cccc(NC(=O)Cn2c(-c3ccccc3)cc(C(C)=O)c2C)c1	-2	-1	-7	2	-33*
O=C1OC(C(=O)Nc2nccs2)Cc2ccccc21 (centres undefined)	-5	1	1	1	-40*
COCCn1c(SCC(=O)c2ccccc2)nc2cc(C(=O)NC3CCCC3)ccc2c1=O	0	1	-3	0	0
Cn1c(Oc2ccc(F)cc2)nc2c1c(=O)n(Cc1ccccc1Cl)c(=O)n2C	-5	-1	-2	3	4
Cc1cc(C)cc(NC(=O)c2ncn(-c3ccccc3)n2)c1	-4	-1	1	0	6
CCn1c(=O)cc(SCC(=O)NCCCN2CCN(c3ccccc3F)CC2)c2ccccc21	0	-1	-14	30*	-81*
Oc1ccc(Cl)cc1CNCc1ccc(Cl)nc1	3	3	-2	42*	/
COc1ccccc1C(=O)Nc1ccc(C(=O)N2CCCCC2)cc1	-3	0	-1	5	-21
COc1ccc(CCNC(=O)CN(c2cc([N+](=O)[O-])ccc2OC)S(C)(=O)=O)cc1OC	32*	1	-5	2	4
COc1cc(C(CCN2CCN(c3ccccc3)CC2)c2c(OC)cc(OC)c3c(C)cc(=O)oc23)cc(OC)c1OC (centres undefined)	0	0	-13	0	-81*
CCc1ccc(NC(=O)CCCc2nc(-c3ccco3)no2)cc1	0	0	1	-1	-2
Cc1ccc(CCNC(=O)C2CC(c3ccc(C(F)(F)F)cc3)=NO2)cc1 (centres undefined)	0	0	-3	8	-3
COc1cccc(CNC(=O)C2CCN(S(=O)(=O)c3ccc(-n4cnnn4)cc3)CC2)c1	-3	1	-2	1	-25
CCOC(=O)c1c(CSC(=N)N)n(-c2ccc(C)cc2)c2cc(Br)c(OC(C)=O)cc12	4	2	2	39*	25
CC1CCCN(C(=O)COC(=O)/C=C/c2ccc(C(F)(F)F)cc2)C1 (centres undefined)	8	0	-17	5	-47*
O=C(N/N=C\c1c(O)ccc2ccccc12)c1cncc(Br)c1	38*	105*	5	314*	-21
Cc1cccc2c1-c1sc(C(=O)N3CCN(c4ccccc4)CC3)cc1CO2	18	0	-4	4	-32*
